Test [1] concerns Wnt5a (protein binding on small-molecule microarray). In words: small molecules binding Wnt5a protein – biophysical, small-molecule microarray, 635/667 nm fluorescence, primary screen (AID 1142).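 Further: fluorescence read at 667 nm with signal to noise per printed feature.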 The settings on record: 635 nm fluorescence, higher = more signal.
Test [2] can be described thus: ATP-based viability of Huh7 replicon cells – cell-based, CellTiter-Glo luminescence, basal, 48 h, cytotoxicity control for HCV replication inhibitor project, primary screen (AID 1143).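 Further: Huh7 hepatoma cells carrying a hepatitis C replication reporter with no stimulus; test concentration not given here.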 The settings on record: higher = more signal, called active from +8 up or from −8 down. A general note: Replicon systems follow genome replication, usually without infectious particles.

The nature of test [3]: Pseudomonas biofilm growth suppression – PAO1 strain, BacTiter-Glo luminescence, LB-PBS, primary screen (AID 1144). The following applies: P. aeruginosa PAO1 biofilm, 12 h, higher = more signal.
The nature of test [4]: basal CRE-LacZ reporter activity in PC12 – cell-based, unstimulated, primary screen (AID 1145). The settings on record: no forskolin, luminescence, 4.5 h, higher = more signal, called active from +8 up or from −8 down.
Test [5] can be described thus: forskolin-driven CRE-LacZ activity in PC12 – cell-based, CRE-LacZ reporter, forskolin-stimulated, primary screen (AID 1146).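 Further: PC12 cells with 6xCRE LacZ reporter stimulated by forskolin 10 µM; beta-galactosidase reporter signal reflecting CREB driven transcription.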 The settings on record: luminescence, 4.5 h, higher = more signal, called active from +8 up or from −8 down.
The target of test [6] is Streptavidin (Streptomyces avidinii) (UniProt P22629). The experiment in a line: compounds binding control protein streptavidin – biophysical, small-molecule microarray, 635/667 nm fluorescence, artefact control for SMM compound annotation, primary screen (AID 1147).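 Further: signal reflects streptavidin binding to arrayed compounds as a control protein.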 The settings on record: higher = more signal.
Sequence of Streptavidin (Streptomyces avidinii) (P22629 whole entry, looked up): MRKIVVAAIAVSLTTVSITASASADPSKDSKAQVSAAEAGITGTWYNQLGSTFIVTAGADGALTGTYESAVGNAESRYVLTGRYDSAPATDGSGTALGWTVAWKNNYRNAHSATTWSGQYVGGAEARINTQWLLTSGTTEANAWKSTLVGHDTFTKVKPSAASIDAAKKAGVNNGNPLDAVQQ
Test [7] can be described thus: probe aInhba binding on compound microarray – biochemical, small-molecule microarray, 635/667 nm fluorescence, primary screen (AID 1148).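 Further: score merges 667nm spot fluorescence with signal-to-noise for antibody binding to printed compounds.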 The following applies: higher = more signal.
Test [8] deals with Torsin-1A (Homo sapiens) (UniProt O14656). In words: TOR1A wild-type binding on microarray – cell lysate, small-molecule microarray, lysate, 635/667 nm, primary screen (AID 1149). The settings on record: COS7 hTOR1A-WT lysate, 635 nm fluorescence, higher = more signal.
Sequence of Torsin-1A (Homo sapiens) (O14656 whole entry, looked up): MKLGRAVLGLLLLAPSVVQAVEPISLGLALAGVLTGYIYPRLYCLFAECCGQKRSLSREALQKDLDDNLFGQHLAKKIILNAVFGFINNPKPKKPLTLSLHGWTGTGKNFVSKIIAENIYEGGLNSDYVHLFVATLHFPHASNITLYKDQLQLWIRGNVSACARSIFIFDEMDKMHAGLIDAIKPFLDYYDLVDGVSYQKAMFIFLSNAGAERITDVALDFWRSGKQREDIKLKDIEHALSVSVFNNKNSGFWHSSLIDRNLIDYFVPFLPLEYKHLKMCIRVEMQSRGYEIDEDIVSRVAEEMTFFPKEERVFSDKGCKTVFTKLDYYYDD
For test [9] the target is unchanged. In words: torsin A mutant lysate binding on microarrays – cell lysate, small-molecule microarray, COS7 lysate, 635/667 nm fluorescence, primary screen (AID 1150).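 Further: score pools 667 nm emission and signal to noise measuring lysate protein binding.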 The settings on record: COS7 hTOR1A mutant lysate, 635 nm fluorescence, higher = more signal.
The subject of test [10] is Sonic hedgehog protein (Shh). In words: Sonic hedgehog microarray binding compounds – biochemical, small-molecule microarray, 635/667 nm fluorescence, primary screen (AID 1151).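 Further: Shh protein binding to compounds spotted on small-molecule microarray slides; score combines spot fluorescence intensity with signal-to-noise across triplicate slides.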 The following applies: 635 nm fluorescence, higher = more signal.
Test [11] is described as follows: optical density shifts of acrAB sulA E. coli – strain DRC41, OD650, 48 h, E. coli filamentation inducer project, primary screen (AID 1152).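 Further: E. coli MC1000 strain DRC41 lacking acrAB efflux pump and sulA.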 The settings on record: higher = more signal, called active from +8 up or from −8 down.
Test [12] in a line: probe aLefty1 binding on compound microarray – biochemical, small-molecule microarray, 635/667 nm fluorescence, primary screen (AID 1153).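 Further: score merges spot fluorescence with signal-to-noise ratio from the scanned slide images.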 The following applies: higher = more signal.
Test [13] in a line: plasmodial surface anion channel blockers, osmotic lysis – cell-based, P. falciparum Indochina, OD700, 1 h, primary screen (AID 1154). The following applies: P. falciparum Indochina infected RBC osmotic lysis, higher = more signal, called active from +8 up or from −8 down.
Test [14] is described as follows: plasmodial surface anion channel blockers, osmotic lysis – cell-based, P. falciparum Indochina, OD700, 2 h, primary screen (AID 1155).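 Further: lysis reports solute entry through the parasite surface anion channel PSAC.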 The settings on record: P. falciparum Indochina infected erythrocytes, higher = more signal, called active from +8 up or from −8 down.
A short description of test [15]: changes in parasitized red cell lysis, either direction – P. falciparum Indochina, OD700, 3 h, PSAC antagonist project, primary screen (AID 1156). The settings on record: P. falciparum-infected erythrocytes, osmotic lysis, higher = more signal, called active from +8 up or from −8 down.
Test [16] is described as follows: plasmodial surface anion channel blockers, osmotic lysis – cell-based, P. falciparum Indochina, OD700, 18 h, primary screen (AID 1157). The following applies: P. falciparum Indochina infected erythrocytes, osmotic lysis OD700, 18 h; higher = more signal, called active from +8 up or from −8 down.
Test [17] is described as follows: S6 kinase pathway phospho-S6 level changes – cell-based, A549, cytoblot, luminescence, serum-stimulated, primary screen (AID 1158).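 Further: serum-stimulated A549 lung adenocarcinoma cells; signal is phosphorylated S6 detected by cytoblot immunostaining with HRP secondary.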 The settings on record: 5 h, higher = more signal.
Test [18] addresses NADPH oxidase 2 (Homo sapiens) (UniProt P04839). In words: compounds shifting NOX2 Amplex Red fluorescence – cell-based, HEK293-NOX2, PMA-stimulated, NOX inhibitor project, primary screen (AID 1159). Further: test concentration not given here. The following applies: 45 min, higher = more signal, called active from +8 up or from −8 down.
In test [19] the target is NADPH oxidase 4 (Homo sapiens) (UniProt Q9NPH5). In words: compounds shifting NOX4 Amplex Red fluorescence – cell-based, HEK293-NOX4, tetracycline-induced, NOX inhibitor project, primary screen (AID 1160). The settings on record: HEK293-NOX4, Amplex Red H2O2 fluorescence, 45 min; higher = more signal, called active from +8 up or from −8 down.
Sequence of NADPH oxidase 4 (Homo sapiens) (Q9NPH5 whole entry, looked up): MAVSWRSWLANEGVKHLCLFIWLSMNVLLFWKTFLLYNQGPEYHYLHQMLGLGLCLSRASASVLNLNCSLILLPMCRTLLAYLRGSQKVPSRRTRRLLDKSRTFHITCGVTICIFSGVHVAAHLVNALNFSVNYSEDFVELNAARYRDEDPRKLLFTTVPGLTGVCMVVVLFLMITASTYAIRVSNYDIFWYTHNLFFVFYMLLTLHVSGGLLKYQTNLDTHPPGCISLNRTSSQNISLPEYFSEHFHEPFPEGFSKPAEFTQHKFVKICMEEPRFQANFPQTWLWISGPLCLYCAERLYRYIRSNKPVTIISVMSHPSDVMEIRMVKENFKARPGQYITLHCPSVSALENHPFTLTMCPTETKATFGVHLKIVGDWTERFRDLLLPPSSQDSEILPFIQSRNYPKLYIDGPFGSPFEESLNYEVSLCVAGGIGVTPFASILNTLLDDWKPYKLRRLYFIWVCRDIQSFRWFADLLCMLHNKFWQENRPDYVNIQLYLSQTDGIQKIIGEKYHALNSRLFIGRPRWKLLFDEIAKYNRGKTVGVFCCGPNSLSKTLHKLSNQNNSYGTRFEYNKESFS
In test [20] the target is NADPH oxidase 5 (Homo sapiens) (UniProt Q96PH1). In words: compounds shifting NOX5 Amplex Red fluorescence – cell-based, HEK293-NOX5, NOX inhibitor project, primary screen (AID 1161). The following applies: HEK293-NOX5, ionomycin, 45 min, higher = more signal.
Sequence of NADPH oxidase 5 (Homo sapiens) (Q96PH1 whole entry, looked up): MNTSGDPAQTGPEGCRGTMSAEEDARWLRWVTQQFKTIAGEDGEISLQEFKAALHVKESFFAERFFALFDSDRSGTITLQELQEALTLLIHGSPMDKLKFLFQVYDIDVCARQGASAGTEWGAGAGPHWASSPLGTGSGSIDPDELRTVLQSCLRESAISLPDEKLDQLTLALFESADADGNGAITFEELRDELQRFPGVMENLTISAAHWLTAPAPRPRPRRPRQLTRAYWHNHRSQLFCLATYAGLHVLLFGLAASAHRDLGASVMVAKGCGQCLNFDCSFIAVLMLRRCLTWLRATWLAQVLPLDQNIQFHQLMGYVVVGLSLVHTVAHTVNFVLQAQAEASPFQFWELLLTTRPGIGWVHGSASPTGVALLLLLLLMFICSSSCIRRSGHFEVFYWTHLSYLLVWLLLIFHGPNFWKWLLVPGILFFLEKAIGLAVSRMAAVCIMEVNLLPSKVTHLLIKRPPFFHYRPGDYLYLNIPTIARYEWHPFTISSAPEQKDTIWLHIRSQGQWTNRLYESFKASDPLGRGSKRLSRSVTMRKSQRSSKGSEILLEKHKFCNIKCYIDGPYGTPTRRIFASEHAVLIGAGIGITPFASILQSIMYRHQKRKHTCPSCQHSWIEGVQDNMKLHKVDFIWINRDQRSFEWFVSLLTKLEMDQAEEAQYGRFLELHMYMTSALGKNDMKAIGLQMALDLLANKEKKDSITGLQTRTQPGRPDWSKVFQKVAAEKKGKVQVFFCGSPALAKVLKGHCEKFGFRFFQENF

Calls of active or inactive are those of the source. Unless noted, how the calls were made is not given here.

Sequence of NADPH oxidase 2 (Homo sapiens) (P04839 whole entry, looked up): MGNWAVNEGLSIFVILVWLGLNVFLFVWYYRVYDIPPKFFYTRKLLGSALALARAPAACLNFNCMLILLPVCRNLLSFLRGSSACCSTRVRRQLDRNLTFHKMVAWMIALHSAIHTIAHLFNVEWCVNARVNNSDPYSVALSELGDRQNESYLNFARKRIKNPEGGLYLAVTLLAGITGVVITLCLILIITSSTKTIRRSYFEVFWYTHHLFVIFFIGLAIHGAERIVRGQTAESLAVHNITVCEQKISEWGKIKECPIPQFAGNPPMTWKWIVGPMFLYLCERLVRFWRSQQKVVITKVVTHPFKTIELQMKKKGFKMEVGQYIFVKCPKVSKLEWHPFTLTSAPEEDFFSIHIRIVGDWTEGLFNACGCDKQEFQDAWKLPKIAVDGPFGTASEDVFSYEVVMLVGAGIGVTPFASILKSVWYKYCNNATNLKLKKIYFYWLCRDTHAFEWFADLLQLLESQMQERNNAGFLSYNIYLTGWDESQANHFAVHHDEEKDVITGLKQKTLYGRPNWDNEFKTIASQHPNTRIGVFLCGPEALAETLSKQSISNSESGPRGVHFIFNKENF

Regarding `CC(C)N1C(=O)[C@@]2(Cc3ccccc31)c1ccccc1C(=O)N(Cc1ccccc1)[C@H]2c1ccc(CO)cc1`, the composite z-score was 0.164 in [1]; -0.439 in test [6]; -0.119 in test [7]; 0.291 with Torsin-1A (Homo sapiens) [8]; -0.182 with Torsin-1A (Homo sapiens) [9]; 0.462 in test [10]. Further, in test [12], the composite z-score is -0.211. Besides, the z-score in test [2] is 0.629 (inactive); in [3], 0.0609 (inactive); in test [4] it was -0.114 (inactive); in test [5], 0.467 (inactive); in test [11], 0.882 (inactive); in test [13], 0.117 (inactive). Moreover, the z-score is 0.945 (inactive) in [14]; 0.146 (inactive) in test [15]; 0.328 (inactive) in test [16]; -0.274 in test [17]; -1.11 (inactive) in [18]; -0.462 (inactive) in [19]. Also, the z-score in [20] was -0.601.

With `COC(=O)[C@@]1(Cc2ccc(F)cc2)[C@H]2c3cc(C(=O)N(C)C)n(CCF)c3C[C@H]2CN1C(=O)c1ccccc1`, the composite z-score in test [1] is 0.101; in test [6], 0.471; in test [7], 0.117; with Torsin-1A (Homo sapiens) [8], 0.632; with Torsin-1A (Homo sapiens) [9] it was 0.606; in [10], -0.447. Besides, the composite z-score in test [12] was -0.012. Also, the z-score is -1.56 (inactive) in test [2]; -0.501 (inactive) in test [3]; -0.375 (inactive) in test [4]; 0.25 (inactive) in test [5]; 1.28 (inactive) in test [11]; 2.02 (inactive) in [13]. The z-score is -0.771 (inactive) in test [14]; -1.04 (inactive) in test [15]; -1.29 (inactive) in test [16]; 0.456 in test [17]; 0.532 (inactive) in test [18]; 0.864 (inactive) in [19]. Moreover, the z-score in test [20] is -3.46.

Consider `C=C(CCCC)C(=O)CC[C@H](OC(=O)c1ccccc1-c1ccccc1C(=O)O)c1cccc(OCCO)c1`, for which the composite z-score was -0.151 in [1]; -0.352 in [6]; -0.179 in test [7]; 0.259 with Torsin-1A (Homo sapiens) [8]; 0.114 with Torsin-1A (Homo sapiens) [9]; 0.847 in [10]. The same compound came in with a composite z-score in test [12] of -0.147. Moreover, the z-score in test [2] is -0.548 (inactive); in test [3] it was -0.77 (inactive); in test [4], 0.434 (inactive); in [5], 5.04 (inactive); in test [11], -0.497 (inactive); in [13], 8.46 (active). The z-score was 1.77 (inactive) in [14]; 1.97 (inactive) in test [15]; 0.478 (inactive) in test [16]; -0.363 in test [17]; 0.976 (inactive) in test [18]; -0.462 (inactive) in test [19]. The z-score in test [20] is -1.74.

Turning to `C=CCOC(=O)[C@H]1[C@@H]2C(=O)O[C@@H](c3ccccc3)[C@@H](c3ccccc3)N2[C@@H](c2ccc(OCCOC(=O)[C@@H]3C[C@@H]4C(=O)N[C@@H](Cc5ccccc5)C(=O)N4[C@@H]3c3ccc(O)cc3)cc2)[C@]12C(=O)Nc1ccc(I)cc12`, the composite z-score in [1] is 0.305; in [6], 0.387; in test [7] it was 0.124; with Torsin-1A (Homo sapiens) [8] it was -0.305; with Torsin-1A (Homo sapiens) [9], 0.237; in [10] it was 1.93. The compound also came in with a composite z-score in test [12] of 0.861. The z-score in [2] is -0.268 (inactive); in [3], 0.0872 (inactive); in [4] it was 0.81 (inactive); in test [5], 0.695 (inactive); in test [11], -0.402 (inactive); in test [13], 4.04 (inactive). Moreover, the z-score was 2.18 (inactive) in [14]; 2.04 (inactive) in [15]; 1.38 (inactive) in [16]; -0.674 in test [17]; 0.972 (inactive) in test [18]; -1.15 (inactive) in [19]. Further, in [20], the z-score amounted to 0.885.

`COC(=O)[C@@]1(Cc2ccc(OC)cc2)[C@H]2c3cc(C(=O)N(C)C)n(Cc4c(CO)[nH]cc(C)c4=O)c3C[C@H]2CN1C(=O)c1ccccc1`: the composite z-score in test [1] was -0.172; in test [6], 0.27; in [7], 0.0219; with Torsin-1A (Homo sapiens) [8], 0.351; in the test with Torsin-1A (Homo sapiens) [9], 0.461; in [10] it was -0.532. This compound also registered a composite z-score in test [12] of 0.318. Moreover, the z-score in [2] was -0.0137 (inactive); in [3], -0.357 (inactive); in test [4], 1.15 (inactive); in [5] it was 2.29 (inactive); in test [11], -2.08 (inactive); in [13] it was 2.77 (inactive). Further, the z-score in test [14] was 0.814 (inactive); in test [15] it was 0.072 (inactive); in [16], 0.643 (inactive); in test [17], -0.507; in test [18], -0.0394 (inactive); in test [19], -0.719 (inactive). For the same compound, in [20], the z-score is -0.777.

The values above are taken from PubChem BioAssay.
